Data on 87 molecules can be found in PubChem BioAssay AID1259313 (Sanford-Burnham Center for Chemical Genomics, 2017).

Out of some 340,000 compounds screened, about 8,500 (2.5%) were called active.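 The calls were made as follows: active = melting temperature shift of at least 10% of the positive control shift, at one fixed dose; inactive = the rest.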 This excerpt belongs to a sample that is enriched for actives.

The test system of this test is Glutamate receptor ionotropic, NMDA 3A (GRIN3A) ligand-binding domain. Put plainly: binders of NR3A ligand-binding domain, primary screen, biophysical, differential scanning fluorimetry, uHTS (AID 1259313). The settings on record: NR3A LBD differential scanning fluorimetry, at 25 µM, hits give high values, 0% = protein alone, 100% = glycine-bound protein. Background: Differential scanning fluorimetry follows unfolding on heating by fluorescence.
With `O=C(CC1C(=O)NCCN1CC(c1ccccc1)c1ccccc1)NCCc1cn[nH]c1` (configuration not stated), the Tm shift relative to glycine control is -1% (inactive).
Then `NC1=NC(=O)S/C1=C\c1ccc(O)cc1`, with 32.2% (active).
Then `Cc1ccc(/C=N/NC(=O)CN2CCN(Cc3ccccc3)CC2)s1`, with -1.47% (inactive); and `CCOc1ccc(N=C2SC(C(=O)O)CC(=O)N2C)cc1` (configuration not stated), with 1.77% (inactive); and `CC1CN(CC(=O)NC(C)c2ccccc2)CC(C)O1` (configuration not stated), with -1.03% (inactive).
For `O=C(O)C1CCCCC1C(=O)N1CCN(S(=O)(=O)c2ccc(F)cc2)CC1` (configuration not stated) the value was 14.4% (active).
As for `O=C(COc1ncnc2c(Cl)cc(Cl)cc12)N1CCN(S(=O)(=O)c2ccccc2)CC1`, the Tm shift relative to glycine control was -7.02% (inactive).
Turning to `Cn1c(C(=O)OC(C(=O)NC2CCCCC2)c2ccccn2)cc2sccc21` (configuration not stated), the Tm shift relative to glycine control was -2.22% (inactive).
Then `Cc1ccc(C)c(NC(=O)COC(=O)Cn2c(C)csc2=O)c1`, with 3.33% (inactive).
For the molecule `OCCCNc1nccc(-c2cc(Nc3cccc(Cl)c3)ncn2)n1`, the Tm shift relative to glycine control is 21.3% (active).
Regarding `COc1ccc2c(c1)OC(O)(C(F)(F)C(F)F)CC2=O` (configuration not stated), the Tm shift relative to glycine control is -0.91% (inactive).
For the molecule `CCOC(=O)c1c(-c2ccccc2)oc2cc(Br)c(O)cc12`, the Tm shift relative to glycine control was 13.8% (active).
For `CC(C)(Oc1ccc(Cl)cc1)C(=O)OCC(=O)NCCc1ccc(S(N)(=O)=O)cc1` the value was -1.31% (inactive); for `N#CCCN(C(=O)COC(=O)C1CCN(c2ccc(C(F)(F)F)cn2)CC1)c1ccc(F)cc1`, 1.13% (inactive); for `O=c1[nH]cnc(O)c1C(c1ccc(F)cc1)c1c(O)nc[nH]c1=O`, 0.87% (inactive).
For `NC(=O)c1oc2ccccc2c1NC(=O)Cc1ccccc1`, the Tm shift relative to glycine control is -1.3% (inactive).
For `Fc1ccc2nc(Nc3nc4c(s3)CCCC4)sc2c1` the value was -1.71% (inactive); for `Cc1cccc(C(=O)NCC(=O)OCC(=O)N(C)CC(=O)Nc2ccccc2Cl)c1`, -0.85% (inactive); for `CCOc1ccccc1NC(=S)C(=C([O-])c1ccc2c(c1)OCCO2)[n+]1ccc(CC)cc1`, -1.27% (inactive).
For `N#C/C(C(=S)Nc1ccccc1)=C1/NN=C(N2CCOCC2)N1c1ccccc1`, the Tm shift relative to glycine control is 1.45% (inactive).
Then `O=C(O)/C=C\C(=O)Nc1ccc(OCc2ccccc2)cc1`, with -0.88% (inactive); and `FC(F)(F)c1cccc(NC(=S)Nc2cccc(Cl)c2)c1`, with 15.7% (active); and `COc1ccc(CNC(=O)CN2CCC(n3nnc4cc(F)ccc43)CC2)cc1`, with 0.17% (inactive).
For `O=C(O)C1C2CC2CN1C(=O)c1ccc(Cl)cc1Cl` (configuration not stated) the value was -0.76% (inactive); for `O=C(CCC(=O)c1cccs1)Nc1nc2ccccc2s1`, -1.65% (inactive).
For `COC(=O)c1ccc(NC(=O)Nc2ccc(C)cc2)cc1` the value was 14.4% (active); for `Cc1ccccc1N/C(SCc1ccc(Cl)cc1)=C(/C#N)C(N)=O`, -24% (inactive).
For `Cc1ccc2cccc(OCCCOc3ccccc3CO)c2n1`, the Tm shift relative to glycine control was -1.42% (inactive).
For `O=C(c1cnn(-c2ccc(Cl)cc2)c1)c1ccccc1O` the value was -2.84% (inactive); for `Oc1ccccc1-c1cc(-c2ccc(Cl)cc2)n[nH]1`, 31% (active); for `Cc1cc2c(cc1C)NC1(C[C@H]3CCC(=O)N4CC[C@@H](C1)[C@@H]34)C(=NC(C)(C)CC(C)(C)C)N2` (some centres not stated), -6.03% (inactive).
For `Cc1ccc(S(=O)(=O)NNC(=O)Nc2cccc3ccccc23)cc1` the value was 1.46% (inactive).
As to `O=C(COC(=O)CSc1nnc(-c2ccc(Cl)cc2)o1)Nc1cc(Cl)cc(Cl)c1`, the Tm shift relative to glycine control is 19.4% (active).
Then `Clc1ccc2nc(CSc3ccccc3)cn2c1`, with 0.36% (inactive); and `Cc1ccc(NC(=O)NC(=O)CSc2nnc(-c3ccc(OC(F)F)cc3)n2N)c(C)c1`, with 47.6% (active).
For `CCn1c(O)c(N=NC(=O)c2cccc(S(=O)(=O)N3CCCCC3)c2)c2ccccc21` the value was -34.1% (inactive); for `COC(=O)c1c(-c2ccsc2)oc2ccc(-c3cc(OC)c(OC)c(OC)c3)cc12`, 14.2% (active).
For `c1ccc(-c2ccc3c(c2)NC(C2Nc4cc(-c5ccccc5)ccc4O2)O3)cc1` (configuration not stated) the value was 0.36% (inactive); for `COc1ccc(C2NC(=O)N(C)C(C)=C2[N+](=O)[O-])cc1` (configuration not stated), 0% (inactive).
Consider `O=C(CNS(=O)(=O)c1cccc(C(F)(F)F)c1)Nc1ccccc1F`, for which the Tm shift relative to glycine control is -1.13% (inactive).
For `Cc1cccc(C(=O)N2CCN(S(=O)(=O)N3CCCCC3)CC2)c1`, the Tm shift relative to glycine control was 11.1% (active).
As for `Cc1ccc(N2C(=O)CN=C2Nc2nc(C)cc(C)n2)cc1`, the Tm shift relative to glycine control was -1.23% (inactive).
On to `CCOC(=O)c1nc(N)sc1C(=O)OCC`, for which the Tm shift relative to glycine control is 17.7% (active).
Then `COc1cc(/C=N/NC(=O)Nc2ccccc2)ccc1OCCOc1ccccc1C`, with -1.19% (inactive); and `O=C(CN1CCN(S(=O)(=O)c2ccc3ccccc3c2)CC1)NC(=O)NC1CCCCC1`, with -9.92% (inactive); and `COc1ccc(Oc2coc3cc(OC(=O)c4cncc(Br)c4)ccc3c2=O)cc1`, with -4.3% (inactive).
In the case of `C=CCNC(=O)COC(=O)c1ccccc1C(=O)N(C)C1CCCCC1`, the Tm shift relative to glycine control is -0.25% (inactive).
Then `CCOC(=O)N1CCN(Cc2nnc(-c3ccccc3Cl)o2)CC1`, with 0.35% (inactive).
Then `COc1cccc(CC2(CO)CCCN(Cc3ccc(OC(F)F)cc3)C2)c1` (configuration not stated), with 25.6% (active); and `CN(c1ccccc1)S(=O)(=O)c1ccc(C(=O)NCCc2ccccc2)cc1`, with -0.95% (inactive); and `Cc1ccc(-n2nc(C)c(/C=N/NC(=O)c3cccs3)c2Cl)cc1`, with -1.88% (inactive).
Then `COc1ccc([N+](=O)[O-])cc1N(CC(O)CN(CC(C)C)CC(C)C)S(=O)(=O)c1ccc(C)cc1` (configuration not stated), with -2.17% (inactive).
For the molecule `CCOC(=O)c1c(-c2ccccc2)oc2ccc(OCC(=O)NN)cc12`, the Tm shift relative to glycine control was 0.51% (inactive).
For `COC(=O)CN(C(=S)Nc1ccc(Cl)cc1)C1CC(=O)N(c2ccc(OC)cc2)C1=O` (configuration not stated) the value was 1.51% (inactive).
Consider `CC(N=Cc1nc(-c2ccccc2)oc1O)c1ccccc1` (configuration not stated), for which the Tm shift relative to glycine control was 1.17% (inactive).
Then `C[C@@H]1ON(C)[C@H]2C[C@H]3c4cc(N5CCN(C)CC5)ccc4CCN3C(=O)[C@@H]12`, with 2.38% (inactive); and `CCOC(=O)N1CCN(C(=O)c2cn(C)c3ccc(S(=O)(=O)N(CC)CC)cc3c2=O)CC1`, with 0% (inactive).
For `CC(=O)[C@@]12O[C@@H]1C[C@H]1[C@@H]3CC[C@H]4C[C@@H](O)CC[C@]4(C)[C@H]3CC[C@@]12C` the value was 0% (inactive); for `CC(C)(C)c1ccc(SCCc2ccncc2)cc1`, 0.08% (inactive); for `COc1ccc(OC)c(S(=O)(=O)N2CCCC(C(=O)NCCc3ccccc3)C2)c1` (configuration not stated), 0.67% (inactive).
Then `O=C(Nc1ccccc1)c1ccc2nsnc2c1`, with 1.64% (inactive); and `Cc1ccc(O)c(/C=N/NC(=O)COc2ccc3c(C)cc(=O)oc3c2)c1`, with 16.8% (active); and `COc1ccccc1C1C(C#N)=C(N)Oc2c1c(-c1ccccc1)nn2-c1ccccc1` (configuration not stated), with 22.2% (active).
For `CC(C)(C)OC(=O)N1CCC(C(=O)NNC(=O)c2ccc(Cl)cc2Cl)CC1`, the Tm shift relative to glycine control was -2.13% (inactive).
Then `Cc1ccc(C)c(NC(=O)C(OC(=O)c2ccc(C)s2)c2ccccc2)c1` (configuration not stated), with -6.89% (inactive).
With `CC1CCN(C2=NC(=O)/C(=C/c3ccc(O)cc3)S2)CC1`, the Tm shift relative to glycine control is -0.54% (inactive).
With `COc1ccc(OCC(=O)OCCN(C)C)cc1`, the Tm shift relative to glycine control is -1.53% (inactive).
Consider `CC(C)CCNC(=O)CN(C(=O)Cn1nnc(-c2ccc(F)cc2)n1)C1CCCC1`, for which the Tm shift relative to glycine control is -0.75% (inactive).
On to `CC(=O)c1ccc(S(=O)(=O)NC2CC(=O)N(c3ccc4c(c3)OCCO4)C2)cc1` (configuration not stated), for which the Tm shift relative to glycine control was 15.5% (active).
As for `O=C1/C(=C\c2ccc(O)cc2)CCC1CNc1ccc(Cl)cc1` (configuration not stated), the Tm shift relative to glycine control is 21.3% (active).
Then `CC(C)N1CCC(N2CCN(Cc3cccnc3)CC2CCO)CC1` (configuration not stated), with -1.29% (inactive); and `Cc1cccc(OCc2nnc(SCn3nnc4ccccc4c3=O)o2)c1`, with -0.61% (inactive); and `COCCn1c(C)cc(C(=O)CSc2nnc(C3CC3)n2C2CC2)c1C`, with -0.08% (inactive).
Turning to `COc1ccc(Nc2ccc3ccccc3c2)cc1`, the Tm shift relative to glycine control was 1.95% (inactive).
As for `Cc1noc(C)c1-c1ccc2ncnc(NC(C)c3ccco3)c2c1` (configuration not stated), the Tm shift relative to glycine control was -0.81% (inactive).
Then `Cc1cc(NS(=O)(=O)c2ccc(NC(=S)NC(=O)c3ccc(F)cc3Cl)cc2)no1`, with 0.87% (inactive); and `Cc1ccc(NC(=S)Nc2ccc(F)cc2)cc1`, with -4.68% (inactive); and `CCOc1ccc(NC(=O)CC2C(=O)N(c3ccccc3)C(=O)N2CCOC)cc1` (configuration not stated), with -0.16% (inactive).
For `COc1cc(OC)c(C(=O)Nc2ccccc2-c2ccccc2)cc1OC`, the Tm shift relative to glycine control is 11.5% (active).
For `CCOC(=O)c1ccc(-n2c(CCC(=O)O)ccc2-c2ccccc2)cc1` the value was 0.18% (inactive); for `O=C(O)C1CCN1C1CCCCC1` (configuration not stated), -1.21% (inactive).
Regarding `COc1cccc(-n2cc3c(c2-c2ccccc2)c(=O)n(C)c(=O)n3C)c1`, the Tm shift relative to glycine control is -1.71% (inactive).
Then `COc1ccccc1C(=O)NC(CCSC)C(=O)N1CCN(C(C)=O)CC1` (configuration not stated), with -1.22% (inactive); and `CCC(C(=O)OCC(=O)Nc1ccc(C(=O)Nc2ccc(OC)cc2)cc1)c1ccccc1` (configuration not stated), with 22.5% (active).
For `COC(=O)[C@]1(Cc2ccccc2)N[C@H](CN(C)S(=O)(=O)c2ccc(F)cc2)[C@@H]2C(=O)N(Cc3ccccc3)C(=O)[C@@H]21` the value was 0.82% (inactive); for `COc1ccc(CNC(=O)CNC(=O)c2sc3ccccc3c2Cl)cc1OC`, 1.07% (inactive).
Then `CCc1ccc(CN(C)C(=O)C2CCC(=O)N(Cc3cccc(OC)c3)C2)nc1` (configuration not stated), with 1.62% (inactive).
